# Results taken from paper PMC7862700, “An all-to-all approach to the identification of sequence-specific readers for epigenetic DNA modifications on cytosine”.
# Legend:
# Assay in all cases: DAPPL (digital affinity profiling via proximity ligation, sequencing); 10 mM Tris-HCl pH 7.5, 50 mM NaCl, 1 mM DTT, 4% glycerol, room temperature, 30 min; GST-TFs on glutathione beads, 16-mer random dsDNA library, 0.1% formaldehyde crosslink after washing; high values mean tight binding
# FLI1 = biological target: T1, FLI1 (Homo sapiens, UniProt Q01543 1-452); settings: protein: recombinant; tags: N-terminal GST; dsDNA, one strand shown
# T1 sequence: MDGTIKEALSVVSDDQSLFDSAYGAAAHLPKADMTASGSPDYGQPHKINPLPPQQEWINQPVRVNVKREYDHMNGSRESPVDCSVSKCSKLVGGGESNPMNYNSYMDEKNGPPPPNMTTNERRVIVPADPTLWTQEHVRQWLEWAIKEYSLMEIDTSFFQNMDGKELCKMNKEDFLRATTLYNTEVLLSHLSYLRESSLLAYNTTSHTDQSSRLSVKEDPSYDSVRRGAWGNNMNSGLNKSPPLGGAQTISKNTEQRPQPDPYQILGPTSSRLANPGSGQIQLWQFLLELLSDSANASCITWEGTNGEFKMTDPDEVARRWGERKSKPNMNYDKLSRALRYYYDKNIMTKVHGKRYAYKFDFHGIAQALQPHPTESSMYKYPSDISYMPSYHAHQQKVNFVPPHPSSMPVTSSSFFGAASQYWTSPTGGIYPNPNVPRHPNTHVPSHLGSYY
# Summary of the method: (§1)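 Human transcription factors carrying a GST fusion were produced in yeast, bound to glutathione beads, tagged with DNA barcodes and pooled together with a tag-only sample. Each pool was held with 200 nmole of a random double-stranded 16-mer DNA library in Tris/NaCl/DTT/glycerol buffer for 30 min at room temperature, then washed, crosslinked in 0.1% formaldehyde, proximity-ligated with BsaI/T4 ligase (1 h, 37 °C), PCR-amplified and sequenced on an Illumina NextSeq500. Binding signal is the read frequency of each hexamer for a given factor divided by its frequency in the tag-only sample.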
# ELK1 = biological target: T2, ELK1 (Homo sapiens, UniProt P19419 1-428); settings: protein: recombinant; tags: N-terminal GST; dsDNA, one strand shown
# T2 sequence: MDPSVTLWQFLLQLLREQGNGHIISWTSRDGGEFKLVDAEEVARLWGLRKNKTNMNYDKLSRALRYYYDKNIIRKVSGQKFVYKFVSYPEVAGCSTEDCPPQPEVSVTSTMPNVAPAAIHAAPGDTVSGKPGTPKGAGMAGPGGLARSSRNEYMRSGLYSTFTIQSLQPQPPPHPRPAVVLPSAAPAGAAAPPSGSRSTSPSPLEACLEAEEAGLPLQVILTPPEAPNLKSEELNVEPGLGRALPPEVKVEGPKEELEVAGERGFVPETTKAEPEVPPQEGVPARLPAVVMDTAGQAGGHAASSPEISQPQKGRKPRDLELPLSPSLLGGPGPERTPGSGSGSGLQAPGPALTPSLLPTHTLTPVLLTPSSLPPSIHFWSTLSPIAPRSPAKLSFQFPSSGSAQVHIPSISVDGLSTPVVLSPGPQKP
# Summary of the method: as §1
# GABPA = biological target: T3, GABPA (Homo sapiens, UniProt Q06546 1-454); settings: protein: recombinant; tags: N-terminal GST; dsDNA, one strand shown
# T3 sequence: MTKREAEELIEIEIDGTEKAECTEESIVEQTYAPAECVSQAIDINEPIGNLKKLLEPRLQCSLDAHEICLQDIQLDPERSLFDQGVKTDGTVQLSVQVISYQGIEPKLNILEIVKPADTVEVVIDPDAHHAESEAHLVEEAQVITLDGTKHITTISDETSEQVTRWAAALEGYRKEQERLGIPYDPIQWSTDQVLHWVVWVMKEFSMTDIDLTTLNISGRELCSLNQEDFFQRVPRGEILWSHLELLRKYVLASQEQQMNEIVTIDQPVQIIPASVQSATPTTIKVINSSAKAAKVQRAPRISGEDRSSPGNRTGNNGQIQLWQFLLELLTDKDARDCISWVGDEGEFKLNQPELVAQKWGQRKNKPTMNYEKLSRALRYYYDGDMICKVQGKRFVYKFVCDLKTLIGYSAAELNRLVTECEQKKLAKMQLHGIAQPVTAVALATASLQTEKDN
# Summary of the method: as §1
# ERG = biological target: T4, ERG (Homo sapiens, UniProt P11308 1-479); settings: protein: recombinant; tags: N-terminal GST; dsDNA, one strand shown
# T4 sequence: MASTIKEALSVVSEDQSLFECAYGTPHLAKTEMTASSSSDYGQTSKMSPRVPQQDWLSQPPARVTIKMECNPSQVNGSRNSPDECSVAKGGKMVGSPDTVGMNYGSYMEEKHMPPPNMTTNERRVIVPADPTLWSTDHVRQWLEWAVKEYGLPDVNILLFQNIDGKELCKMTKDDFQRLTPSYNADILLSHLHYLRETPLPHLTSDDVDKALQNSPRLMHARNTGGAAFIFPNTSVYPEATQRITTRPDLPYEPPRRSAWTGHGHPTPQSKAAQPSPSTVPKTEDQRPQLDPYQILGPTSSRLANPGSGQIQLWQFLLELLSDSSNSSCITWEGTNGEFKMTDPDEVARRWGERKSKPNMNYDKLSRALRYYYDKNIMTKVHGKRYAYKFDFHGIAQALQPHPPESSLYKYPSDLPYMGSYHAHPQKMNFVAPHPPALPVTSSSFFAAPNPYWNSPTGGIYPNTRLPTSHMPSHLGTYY
# Summary of the method: as §1
# ELF1 = ELF1 (Homo sapiens, UniProt P32519 1-619); settings: protein: recombinant; tags: N-terminal GST; dsDNA, one strand shown
# Summary of the method: as §1
# EHF = biological target: T5, EHF (Homo sapiens, UniProt Q9NZC4 1-300); settings: protein: recombinant; tags: N-terminal GST; dsDNA, one strand shown
# T5 sequence: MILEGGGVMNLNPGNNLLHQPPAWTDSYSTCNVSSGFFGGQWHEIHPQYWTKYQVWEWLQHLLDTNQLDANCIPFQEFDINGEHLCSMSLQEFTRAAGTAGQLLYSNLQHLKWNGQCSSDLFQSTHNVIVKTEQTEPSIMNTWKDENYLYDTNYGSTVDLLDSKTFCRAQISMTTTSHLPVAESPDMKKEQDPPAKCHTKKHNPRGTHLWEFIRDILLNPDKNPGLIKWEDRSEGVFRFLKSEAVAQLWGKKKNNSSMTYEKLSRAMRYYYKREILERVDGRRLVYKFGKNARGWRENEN
# Summary of the method: as §1
# SPI1 = SPI1 (Homo sapiens, UniProt P17947 1-270); settings: protein: recombinant; tags: N-terminal GST; dsDNA, one strand shown
# Summary of the method: as §1
# SPIB = SPIB (Homo sapiens, UniProt Q01892 1-262); settings: protein: recombinant; tags: N-terminal GST; dsDNA, one strand shown
# Summary of the method: as §1
# ELK3 = biological target: T6, ELK3 (Homo sapiens, UniProt P41970 1-407); settings: protein: recombinant; tags: N-terminal GST; dsDNA, one strand shown
# T6 sequence: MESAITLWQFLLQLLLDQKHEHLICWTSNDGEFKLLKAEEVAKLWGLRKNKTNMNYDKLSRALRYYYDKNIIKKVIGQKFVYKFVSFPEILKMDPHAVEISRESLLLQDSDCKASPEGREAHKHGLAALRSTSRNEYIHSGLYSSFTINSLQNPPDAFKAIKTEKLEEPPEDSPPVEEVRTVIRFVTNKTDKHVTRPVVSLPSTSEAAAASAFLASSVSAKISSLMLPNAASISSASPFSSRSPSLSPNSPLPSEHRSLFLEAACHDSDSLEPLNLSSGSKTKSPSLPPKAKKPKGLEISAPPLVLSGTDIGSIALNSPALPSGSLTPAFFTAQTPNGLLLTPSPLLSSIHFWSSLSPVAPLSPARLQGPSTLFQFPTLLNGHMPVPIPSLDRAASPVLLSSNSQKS
# Summary of the method: as §1
# FEV = biological target: T7, FEV (Homo sapiens, UniProt Q99581 1-238); settings: protein: recombinant; tags: N-terminal GST; dsDNA, one strand shown
# T7 sequence: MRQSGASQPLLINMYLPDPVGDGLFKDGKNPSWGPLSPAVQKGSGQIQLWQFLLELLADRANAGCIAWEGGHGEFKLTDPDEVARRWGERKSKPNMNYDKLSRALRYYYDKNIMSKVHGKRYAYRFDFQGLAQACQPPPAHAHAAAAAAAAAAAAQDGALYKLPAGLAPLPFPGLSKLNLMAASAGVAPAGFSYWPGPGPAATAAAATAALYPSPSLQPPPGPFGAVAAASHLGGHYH
# Summary of the method: as §1
# ETV5 = ETV5 (Homo sapiens, UniProt P41161 1-510); settings: protein: recombinant; tags: N-terminal GST; dsDNA, one strand shown
# Summary of the method: as §1
# HSF1 = HSF1 (Homo sapiens, UniProt Q00613 1-529); settings: protein: recombinant; tags: N-terminal GST; chain copies: 3; dsDNA, one strand shown
# Summary of the method: as §1
# SPIC = biological target: T8, SPIC (Homo sapiens, UniProt Q8N5J4 1-248); settings: protein: recombinant; tags: N-terminal GST; dsDNA, one strand shown
# T8 sequence: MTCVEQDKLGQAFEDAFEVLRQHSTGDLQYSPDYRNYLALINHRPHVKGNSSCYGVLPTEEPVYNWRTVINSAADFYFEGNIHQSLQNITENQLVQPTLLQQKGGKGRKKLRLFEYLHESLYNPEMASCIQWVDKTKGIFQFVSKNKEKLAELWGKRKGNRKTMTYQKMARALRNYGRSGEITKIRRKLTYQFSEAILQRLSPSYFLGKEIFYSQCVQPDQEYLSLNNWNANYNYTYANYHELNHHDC
# Summary of the method: as §1
# ELF4 = ELF4 (Homo sapiens, UniProt Q99607 1-663); settings: protein: recombinant; tags: N-terminal GST; dsDNA, one strand shown
# Summary of the method: as §1
# ELK4 = biological target: T9, ELK4 (Homo sapiens, UniProt P28324-2 1-405); settings: protein: recombinant; tags: N-terminal GST; dsDNA, one strand shown
# T9 sequence: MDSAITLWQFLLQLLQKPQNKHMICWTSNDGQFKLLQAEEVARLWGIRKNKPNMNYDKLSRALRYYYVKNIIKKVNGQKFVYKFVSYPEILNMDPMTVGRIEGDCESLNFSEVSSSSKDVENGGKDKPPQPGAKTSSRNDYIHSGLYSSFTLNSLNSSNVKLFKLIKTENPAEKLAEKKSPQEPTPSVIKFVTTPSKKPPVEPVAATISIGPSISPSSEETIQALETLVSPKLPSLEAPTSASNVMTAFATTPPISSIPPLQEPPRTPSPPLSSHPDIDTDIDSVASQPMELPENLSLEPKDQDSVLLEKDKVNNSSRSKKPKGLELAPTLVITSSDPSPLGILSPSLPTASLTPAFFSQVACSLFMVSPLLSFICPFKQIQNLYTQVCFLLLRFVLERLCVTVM
# Summary of the method: as §1
# ETV2 = biological target: T10, ETV2 (Homo sapiens, UniProt O00321 1-342); settings: protein: recombinant; tags: N-terminal GST; dsDNA, one strand shown
# T10 sequence: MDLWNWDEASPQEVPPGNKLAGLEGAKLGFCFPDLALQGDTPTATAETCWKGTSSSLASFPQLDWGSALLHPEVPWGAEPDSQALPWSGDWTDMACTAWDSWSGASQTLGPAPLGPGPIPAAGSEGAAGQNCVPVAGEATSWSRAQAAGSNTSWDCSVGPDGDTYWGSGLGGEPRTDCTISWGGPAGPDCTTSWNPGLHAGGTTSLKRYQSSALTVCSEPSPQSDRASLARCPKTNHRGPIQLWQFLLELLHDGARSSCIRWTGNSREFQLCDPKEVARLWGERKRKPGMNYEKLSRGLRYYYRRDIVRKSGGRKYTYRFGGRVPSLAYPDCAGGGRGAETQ
# Summary of the method: as §1
# ELF3 = biological target: T11, ELF3 (Homo sapiens, UniProt P78545 1-371); settings: protein: recombinant; tags: N-terminal GST; dsDNA, one strand shown
# T11 sequence: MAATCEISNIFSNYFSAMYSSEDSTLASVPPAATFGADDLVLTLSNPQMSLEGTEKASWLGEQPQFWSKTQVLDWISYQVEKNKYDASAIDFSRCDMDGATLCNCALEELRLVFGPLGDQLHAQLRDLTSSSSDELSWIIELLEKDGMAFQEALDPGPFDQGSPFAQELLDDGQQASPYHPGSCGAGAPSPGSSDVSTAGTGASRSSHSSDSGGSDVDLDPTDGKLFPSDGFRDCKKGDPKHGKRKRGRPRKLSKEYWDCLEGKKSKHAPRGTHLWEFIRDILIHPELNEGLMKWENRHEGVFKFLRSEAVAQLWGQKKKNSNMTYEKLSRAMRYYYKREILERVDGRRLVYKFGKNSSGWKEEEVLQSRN
# Summary of the method: as §1
# CRX = CRX (Homo sapiens, UniProt O43186 1-299); settings: protein: recombinant; tags: N-terminal GST; dsDNA, one strand shown
# Summary of the method: as §1
# ETV1 = ETV1 (Homo sapiens, UniProt P50549 1-477); settings: protein: recombinant; tags: N-terminal GST; dsDNA, one strand shown
# Summary of the method: as §1
# ELF1, sequence (P32519 whole entry): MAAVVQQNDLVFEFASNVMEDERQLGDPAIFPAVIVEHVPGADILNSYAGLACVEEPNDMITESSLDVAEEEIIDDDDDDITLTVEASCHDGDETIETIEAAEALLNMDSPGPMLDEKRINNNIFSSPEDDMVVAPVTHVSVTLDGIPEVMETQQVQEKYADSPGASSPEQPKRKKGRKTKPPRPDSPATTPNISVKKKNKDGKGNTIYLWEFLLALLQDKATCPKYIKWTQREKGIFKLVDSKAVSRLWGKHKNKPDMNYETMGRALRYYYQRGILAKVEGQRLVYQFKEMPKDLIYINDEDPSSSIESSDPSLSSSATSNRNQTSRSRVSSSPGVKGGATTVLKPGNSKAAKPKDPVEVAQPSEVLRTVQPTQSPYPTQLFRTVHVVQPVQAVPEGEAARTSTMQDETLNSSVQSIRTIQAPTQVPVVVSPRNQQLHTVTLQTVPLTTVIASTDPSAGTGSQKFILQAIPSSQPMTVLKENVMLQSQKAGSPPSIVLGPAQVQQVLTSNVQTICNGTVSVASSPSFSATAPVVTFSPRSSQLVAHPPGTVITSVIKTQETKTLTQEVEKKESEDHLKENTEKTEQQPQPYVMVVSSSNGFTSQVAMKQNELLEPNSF
# SPIB, sequence (Q01892 whole entry): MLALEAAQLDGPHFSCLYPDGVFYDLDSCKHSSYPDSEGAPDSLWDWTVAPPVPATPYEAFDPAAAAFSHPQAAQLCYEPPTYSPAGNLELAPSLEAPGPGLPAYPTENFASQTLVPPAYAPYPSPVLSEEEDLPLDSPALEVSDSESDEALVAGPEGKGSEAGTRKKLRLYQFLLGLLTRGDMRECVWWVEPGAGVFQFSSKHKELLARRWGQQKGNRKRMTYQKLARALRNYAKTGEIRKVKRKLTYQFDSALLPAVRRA
# HSF1, sequence (Q00613 whole entry): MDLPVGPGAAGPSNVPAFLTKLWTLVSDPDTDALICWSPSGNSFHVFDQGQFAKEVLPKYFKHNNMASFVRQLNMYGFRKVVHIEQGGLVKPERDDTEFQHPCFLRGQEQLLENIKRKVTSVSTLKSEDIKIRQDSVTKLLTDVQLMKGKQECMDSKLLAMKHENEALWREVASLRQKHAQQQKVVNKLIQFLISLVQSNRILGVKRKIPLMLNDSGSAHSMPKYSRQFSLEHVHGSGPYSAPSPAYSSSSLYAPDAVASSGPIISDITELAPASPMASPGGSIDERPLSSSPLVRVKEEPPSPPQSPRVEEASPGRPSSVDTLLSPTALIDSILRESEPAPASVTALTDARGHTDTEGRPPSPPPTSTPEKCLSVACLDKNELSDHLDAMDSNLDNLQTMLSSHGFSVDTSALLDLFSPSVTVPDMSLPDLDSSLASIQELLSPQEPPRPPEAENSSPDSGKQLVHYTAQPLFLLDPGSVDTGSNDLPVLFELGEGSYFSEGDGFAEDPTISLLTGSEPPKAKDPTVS
# ETV5, sequence (P41161 whole entry): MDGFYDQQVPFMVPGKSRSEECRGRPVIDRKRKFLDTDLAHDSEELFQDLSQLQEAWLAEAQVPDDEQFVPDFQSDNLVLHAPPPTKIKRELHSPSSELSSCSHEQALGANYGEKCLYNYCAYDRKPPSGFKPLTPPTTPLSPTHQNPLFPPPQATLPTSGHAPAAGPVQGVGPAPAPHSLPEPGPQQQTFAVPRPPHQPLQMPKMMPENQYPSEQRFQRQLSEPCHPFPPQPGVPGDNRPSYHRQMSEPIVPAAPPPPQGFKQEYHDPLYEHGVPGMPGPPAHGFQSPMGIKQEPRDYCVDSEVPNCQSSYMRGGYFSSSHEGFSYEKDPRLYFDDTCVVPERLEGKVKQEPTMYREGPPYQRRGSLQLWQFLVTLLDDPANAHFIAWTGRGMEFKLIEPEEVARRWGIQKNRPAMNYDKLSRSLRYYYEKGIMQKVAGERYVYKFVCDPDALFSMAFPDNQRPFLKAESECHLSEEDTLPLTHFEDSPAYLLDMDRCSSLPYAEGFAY
# ETV1, sequence (P50549 whole entry): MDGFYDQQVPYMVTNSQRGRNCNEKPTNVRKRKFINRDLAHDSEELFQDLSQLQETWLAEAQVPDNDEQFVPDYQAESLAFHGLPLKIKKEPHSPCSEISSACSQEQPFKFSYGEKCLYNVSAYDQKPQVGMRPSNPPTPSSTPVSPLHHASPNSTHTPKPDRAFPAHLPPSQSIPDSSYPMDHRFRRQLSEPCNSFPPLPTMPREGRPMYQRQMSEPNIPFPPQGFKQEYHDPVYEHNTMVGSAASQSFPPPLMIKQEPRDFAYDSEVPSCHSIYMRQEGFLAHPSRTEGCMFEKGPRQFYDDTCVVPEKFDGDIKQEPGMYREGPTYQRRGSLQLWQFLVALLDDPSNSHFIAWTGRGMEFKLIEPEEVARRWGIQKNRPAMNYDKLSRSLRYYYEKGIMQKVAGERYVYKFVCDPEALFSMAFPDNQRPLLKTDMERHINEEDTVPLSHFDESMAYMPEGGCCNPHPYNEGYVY
# CRX, sequence (O43186 whole entry): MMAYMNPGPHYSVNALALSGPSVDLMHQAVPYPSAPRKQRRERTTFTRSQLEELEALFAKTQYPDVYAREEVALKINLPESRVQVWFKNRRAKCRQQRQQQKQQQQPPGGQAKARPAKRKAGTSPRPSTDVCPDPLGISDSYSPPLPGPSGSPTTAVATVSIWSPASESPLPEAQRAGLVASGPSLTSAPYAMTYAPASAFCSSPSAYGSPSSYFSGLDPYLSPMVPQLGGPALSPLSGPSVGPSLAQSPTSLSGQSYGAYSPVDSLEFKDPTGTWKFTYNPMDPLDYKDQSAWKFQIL
# ELF4, sequence (Q99607 whole entry): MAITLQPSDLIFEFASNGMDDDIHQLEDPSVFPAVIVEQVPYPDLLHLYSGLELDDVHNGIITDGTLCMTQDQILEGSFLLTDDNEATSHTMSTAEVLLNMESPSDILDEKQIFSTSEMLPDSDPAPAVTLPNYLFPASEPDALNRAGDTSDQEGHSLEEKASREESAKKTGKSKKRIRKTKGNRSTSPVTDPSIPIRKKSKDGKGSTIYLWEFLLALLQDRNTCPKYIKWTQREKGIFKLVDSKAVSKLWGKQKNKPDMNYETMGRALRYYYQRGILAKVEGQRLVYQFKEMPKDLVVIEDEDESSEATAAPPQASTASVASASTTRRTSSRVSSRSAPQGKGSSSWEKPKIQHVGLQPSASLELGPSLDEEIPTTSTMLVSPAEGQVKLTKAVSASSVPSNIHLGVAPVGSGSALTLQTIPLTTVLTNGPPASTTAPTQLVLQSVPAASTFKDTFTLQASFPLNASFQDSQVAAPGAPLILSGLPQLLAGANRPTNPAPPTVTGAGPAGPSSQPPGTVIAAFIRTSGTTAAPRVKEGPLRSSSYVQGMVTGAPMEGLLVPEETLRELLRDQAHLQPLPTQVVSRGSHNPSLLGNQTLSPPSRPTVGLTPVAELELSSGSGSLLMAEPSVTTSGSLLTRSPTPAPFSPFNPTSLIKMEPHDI
sequence,measurement,setting,value
TAATAT,binding signal,FLI1,"1.36 fold enrichment (6-mer frequency, TF over GST control)"
same,binding signal,ELK1,"1.25 fold enrichment (6-mer frequency, TF over GST control)"
same,binding signal,GABPA,"1.3 fold enrichment (6-mer frequency, TF over GST control)"
same,binding signal,ERG,"1.25 fold enrichment (6-mer frequency, TF over GST control)"
same,binding signal,ELF1,"1.27 fold enrichment (6-mer frequency, TF over GST control)"
same,binding signal,EHF,"1.3 fold enrichment (6-mer frequency, TF over GST control)"
same,binding signal,SPI1,"1.23 fold enrichment (6-mer frequency, TF over GST control)"
same,binding signal,SPIB,"1.21 fold enrichment (6-mer frequency, TF over GST control)"
same,binding signal,ELK3,"1.33 fold enrichment (6-mer frequency, TF over GST control)"
same,binding signal,FEV,"1.25 fold enrichment (6-mer frequency, TF over GST control)"
same,binding signal,ETV5,"1.26 fold enrichment (6-mer frequency, TF over GST control)"
same,binding signal,HSF1,"1.58 fold enrichment (6-mer frequency, TF over GST control)"
same,binding signal,SPIC,"1.16 fold enrichment (6-mer frequency, TF over GST control)"
same,binding signal,ELF4,"1.28 fold enrichment (6-mer frequency, TF over GST control)"
same,binding signal,ELK4,"1.37 fold enrichment (6-mer frequency, TF over GST control)"
same,binding signal,ETV2,"1.31 fold enrichment (6-mer frequency, TF over GST control)"
same,binding signal,ELF3,"1.25 fold enrichment (6-mer frequency, TF over GST control)"
same,binding signal,CRX,"2.01 fold enrichment (6-mer frequency, TF over GST control)"
same,binding signal,ETV1,"1.27 fold enrichment (6-mer frequency, TF over GST control)"
